Records with an inconclusive call do not appear. Activity calls are given as the source filed them. How the source made its calls: active means hit-call score of the fitted dose curve at least 0.9, where 1 is the maximum; inconclusive means response in the unintended direction; inactive means score below 0.9.
Assays:
[1] = read-out: Cytochrome P450 2B6 (Homo sapiens) (UniProt P20813); test: CLD_CYP2B6_24hr: CellzDirect (CLD) Gene Expression Assay for xenobiotic metabolism (CYP2B6) at 24 hours (AID 2283686)
Method: (§1) CLD_24hr is a cell-based, multiplexed-readout assay that uses hepatocyte, a human liver primary cell, with measurements taken at 24 hours after chemical dosing in a 96-well plate.CLD_CYP2B6_24hr is one of 16 assay component(s) measured or calculated from the CLD_24hr assay. It is designed to make measurements of mRNA induction, a form of inducible reporter, as detected with chemiluminescence signals by Quantitative Nuclease Protection Assay (qNPA) technology.Data from the assay component CLD_CYP2B6_24hr was analyzed at the endpoint, CLD_CYP2B6_24hr, in the positive analysis fitting direction relative to DMSO as the negative control and baseline of activity. Using a type of inducible reporter, gain-of-signal activity can be used to understand changes in the reporter gene as they relate to the gene CYP2B6. Furthermore, this assay endpoint can be referred to as a primary readout. To generalize the intended target to other relatable targets, this assay endpoint is annotated to the cyp intended target family, where subfamily is xenobiotic metabolism.
(§2) Human hepatocyte cultures were treated daily for two consecutive days with fresh dosing solutions containing appropriate concentrations of the 320 ToxCast chemicals (chemical identities were blinded to CellzDirect and other ToxCast collaborators), vehicle control (0.2% DMSO), and positive control inducers as summarized in Table 1. Due to the large number of treatment groups and chemicals examined, the ToxCast chemicals were divided into two groups (spanning two independent cultures of hepatocytes from separate donor preparations (Hu778: ToxCast plates 1 and 2; Hu776: ToxCast plates 3 and 4). Each preparation of human hepatocyte cultures was treated with respective vehicle control, medium only control, set of six positive controls/reference chemicals for the five hepatic receptor pathways, and a subset of eight of the ToxCast chemicals (indoxacarb, pyrithiobac-sodium, norflurazon, cyhalofop-butyl, methomyl, thiram, acetochlor, and propiconazole). These replicate data, coupled with internal replicates designed within the blinded ToxCast chemical library, provided additional data to evaluate interindividual differences between hepatocyte preparations and their potential impact on chemical profiles.Cell morphology and integrity were evaluated using phase-contrast microscopy as an indicator of hepatocyte cell health (Tyson & Green, 1987). Cultures for each treatment group (i.e., media, vehicle [0.2% DMSO], positive control inducers [multiple concentrations], and the ToxCast chemicals [multiple concentrations]) were observed and cell morphology was assessed relative to vehicle control cultures at each harvest time point (0, 6, 24, or 48 h). […] Images were evaluated at the conclusion of the study to assess changes in cell integrity and account for the effects of chemical exposure on uncharacteristic changes in concentration-dependent gene expression profiles. The results from these determinations of apparent cytotoxicity were annotated (yes/no) alongside the corresponding qNPA data for reference.At the conclusion of each treatment period, hepatocyte cultures (96-well) were washed with 1 volume of HBSS, lysed by addition of 25 ul ArrayPlate lysis buffer (HTG, Tucson, AZ), and 70 ul/well of Denaturation Oil, denatured by incubation at 95C for 10 min, and frozen at approximately -70C until analysis by nuclease protection assay (qNPA) (Roberts et al., 2007). […]

[2] = read-out: Cytochrome P450 2C19 (Homo sapiens) (UniProt P33261); test: CLD_CYP2C19_24hr: CellzDirect (CLD) Gene Expression Assay for xenobiotic metabolism (CYP2C19) at 24 hours (AID 2283687);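 further: activity means mRNA induction above DMSO vehicle baseline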
Procedure, shortened: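 CYP2C19 mRNA was quantified by qNPA chemiluminescence after 24 h of daily dosing of cultured human primary hepatocytes from two donors; vehicle was 0.2% DMSO, and increases over DMSO baseline were fitted.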

[3] = read-out: Cytochrome P450 2C9 (Homo sapiens) (UniProt P11712); test: CLD_CYP2C9_24hr: CellzDirect (CLD) Gene Expression Assay for xenobiotic metabolism (CYP2C9) at 24 hours (AID 2283688)
Method: as §1, with “plate.CLD_CYP2C9_24hr” for “plate.CLD_CYP2B6_24hr”, “CLD_CYP2C9_24hr” for “CLD_CYP2B6_24hr”, “CLD_CYP2C9_24hr,” for “CLD_CYP2B6_24hr,”, “CYP2C9.” for “CYP2B6.”
(§3) Human hepatocyte cultures were treated daily for two consecutive days with fresh dosing solutions containing appropriate concentrations of the 320 ToxCast chemicals (chemical identities were blinded to CellzDirect and other ToxCast collaborators), vehicle control (0.2% DMSO), and positive control inducers as summarized in Table 1. […] These replicate data, coupled with internal replicates designed within the blinded ToxCast chemical library, provided additional data to evaluate interindividual differences between hepatocyte preparations and their potential impact on chemical profiles.Cell morphology and integrity were evaluated using phase-contrast microscopy as an indicator of hepatocyte cell health (Tyson & Green, 1987). Cultures for each treatment group (i.e., media, vehicle [0.2% DMSO], positive control inducers [multiple concentrations], and the ToxCast chemicals [multiple concentrations]) were observed and cell morphology was assessed relative to vehicle control cultures at each harvest time point (0, 6, 24, or 48 h). […]

[4] = read-out: Cytochrome P450 3A4 (Homo sapiens) (UniProt P08684); test: CLD_CYP3A4_24hr: CellzDirect (CLD) Gene Expression Assay for xenobiotic metabolism (CYP3A4) at 24 hours (AID 2283689)
Method: as §1, with “plate.CLD_CYP3A4_24hr” for “plate.CLD_CYP2B6_24hr”, “CLD_CYP3A4_24hr” for “CLD_CYP2B6_24hr”, “CLD_CYP3A4_24hr,” for “CLD_CYP2B6_24hr,”, “CYP3A4.” for “CYP2B6.”
as §2

[5] = read-out: organic anion transporter (SLCO1B1), SLCO1B1 (gene 10599); test: CLD_SLCO1B1_24hr: CellzDirect (CLD) Gene Expression Assay for organic anion transporter (SLCO1B1) at 24 hours (AID 2283690)
Procedure, shortened: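 SLCO1B1 mRNA induction read at 24 h by quantitative nuclease protection assay (chemiluminescence), analyzed against DMSO baseline. Human hepatocyte cultures from separate donors received fresh dosing solutions daily; vehicle 0.2% DMSO; cytotoxicity flagged by phase-contrast morphology.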

[6] = read-out: sulfotransferase (SULT2A), SULT2A1 (gene 6822); test: CLD_SULT2A_24hr: CellzDirect (CLD) Gene Expression Assay for sulfotransferase (SULT2A) at 24 hours (AID 2283694)
Method: as §1, with “plate.CLD_SULT2A_24hr” for “plate.CLD_CYP2B6_24hr”, “CLD_SULT2A_24hr” for “CLD_CYP2B6_24hr”, “CLD_SULT2A_24hr,” for “CLD_CYP2B6_24hr,”, “SULT2A1.” for “CYP2B6.”, “transferase” for “cyp”, “sulfotransferase.” for “xenobiotic metabolism.”
Human hepatocyte cultures were treated daily for two consecutive days with fresh dosing solutions containing appropriate concentrations of the 320 ToxCast chemicals (chemical identities were blinded to CellzDirect and other ToxCast collaborators), vehicle control (0.2% DMSO), and positive control inducers as summarized in Table 1. […] These replicate data, coupled with internal replicates designed within the blinded ToxCast chemical library, provided additional data to evaluate interindividual differences between hepatocyte preparations and their potential impact on chemical profiles.Cell morphology and integrity were evaluated using phase-contrast microscopy as an indicator of hepatocyte cell health (Tyson & Green, 1987). Cultures for each treatment group (i.e., media, vehicle [0.2% DMSO], positive control inducers [multiple concentrations], and the ToxCast chemicals [multiple concentrations]) were observed and cell morphology was assessed relative to vehicle control cultures at each harvest time point (0, 6, 24, or 48 h). […] Images were evaluated at the conclusion of the study to assess changes in cell integrity and account for the effects of chemical exposure on uncharacteristic changes in concentration-dependent gene expression profiles. […]

[7] = read-out: Broad substrate specificity ATP-binding cassette transporter ABCG2 (Homo sapiens) (UniProt Q9UNQ0); test: CLD_ABCG2_24hr: CellzDirect (CLD) Gene Expression Assay for ABC Transporter (ABCG2) at 24 hours (AID 2283685)
Method: (§4) CLD_24hr is a cell-based, multiplexed-readout assay that uses hepatocyte, a human liver primary cell, with measurements taken at 24 hours after chemical dosing in a 96-well plate.CLD_ABCG2_24hr is one of 16 assay component(s) measured or calculated from the CLD_24hr assay. It is designed to make measurements of mRNA induction, a form of inducible reporter, as detected with chemiluminescence signals by Quantitative Nuclease Protection Assay (qNPA) technology.Data from the assay component CLD_ABCG2_24hr was analyzed at the endpoint, CLD_ABCG2_24hr, in the positive analysis fitting direction relative to DMSO as the negative control and baseline of activity. […] Furthermore, this assay endpoint can be referred to as a primary readout. […]
(§5) Human hepatocyte cultures were treated daily for two consecutive days with fresh dosing solutions containing appropriate concentrations of the 320 ToxCast chemicals (chemical identities were blinded to CellzDirect and other ToxCast collaborators), vehicle control (0.2% DMSO), and positive control inducers as summarized in Table 1. […] Cultures for each treatment group (i.e., media, vehicle [0.2% DMSO], positive control inducers [multiple concentrations], and the ToxCast chemicals [multiple concentrations]) were observed and cell morphology was assessed relative to vehicle control cultures at each harvest time point (0, 6, 24, or 48 h). […]

[8] = read-out: HMG-CoA synthase (HMGCS2), HMGCS2 (gene 3158); test: CLD_HMGCS2_24hr: CellzDirect (CLD) Gene Expression Assay for HMG-CoA synthase (HMGCS2) at 24 hours (AID 2283691)
Method: as §4, with “plate.CLD_HMGCS2_24hr” for “plate.CLD_ABCG2_24hr”, “CLD_HMGCS2_24hr” for “CLD_ABCG2_24hr”, “CLD_HMGCS2_24hr,” for “CLD_ABCG2_24hr,”
as §5

[9] = read-out: Glyceraldehyde-3-phosphate dehydrogenase (Homo sapiens) (UniProt P04406); test: CLD_GAPDH_24hr: CellzDirect (CLD) Gene Expression Assay for Baseline Control (Glyceraldehyde 3-phosphate dehydrogenase) at 24 hours (AID 2283692)
Method: CLD_24hr is a cell-based, multiplexed-readout assay that uses hepatocyte, a human liver primary cell, with measurements taken at 24 hours after chemical dosing in a 96-well plate.CLD_GAPDH_24hr is one of 16 assay component(s) measured or calculated from the CLD_24hr assay. It is designed to make measurements of mRNA induction, a form of inducible reporter, as detected with chemiluminescence signals by Quantitative Nuclease Protection Assay (qNPA) technology.Data from the assay component CLD_GAPDH_24hr was analyzed at the endpoint, CLD_GAPDH_24hr, in the positive analysis fitting direction relative to DMSO as the negative control and baseline of activity. Using a type of inducible reporter, gain-of-signal activity can be used to understand changes in the reporter gene as they relate to the gene GAPDH. Furthermore, this assay endpoint can be referred to as a secondary readout, because this assay has produced multiple assay endpoints where this one serves a background control function. […]
as §3

[10] = read-out: alkyl and aryl transferase (GSTA2), GSTA2 (gene 2939); test: CLD_GSTA2_24hr: CellzDirect (CLD) Gene Expression Assay for alkyl and aryl transferase (GSTA2) at 24 hours (AID 2283693)
Method: as §4, with “plate.CLD_GSTA2_24hr” for “plate.CLD_ABCG2_24hr”, “CLD_GSTA2_24hr” for “CLD_ABCG2_24hr”, “CLD_GSTA2_24hr,” for “CLD_ABCG2_24hr,”
as §5

Measured: AC50

Sequence of Cytochrome P450 3A4 (Homo sapiens) (P08684 whole entry, looked up): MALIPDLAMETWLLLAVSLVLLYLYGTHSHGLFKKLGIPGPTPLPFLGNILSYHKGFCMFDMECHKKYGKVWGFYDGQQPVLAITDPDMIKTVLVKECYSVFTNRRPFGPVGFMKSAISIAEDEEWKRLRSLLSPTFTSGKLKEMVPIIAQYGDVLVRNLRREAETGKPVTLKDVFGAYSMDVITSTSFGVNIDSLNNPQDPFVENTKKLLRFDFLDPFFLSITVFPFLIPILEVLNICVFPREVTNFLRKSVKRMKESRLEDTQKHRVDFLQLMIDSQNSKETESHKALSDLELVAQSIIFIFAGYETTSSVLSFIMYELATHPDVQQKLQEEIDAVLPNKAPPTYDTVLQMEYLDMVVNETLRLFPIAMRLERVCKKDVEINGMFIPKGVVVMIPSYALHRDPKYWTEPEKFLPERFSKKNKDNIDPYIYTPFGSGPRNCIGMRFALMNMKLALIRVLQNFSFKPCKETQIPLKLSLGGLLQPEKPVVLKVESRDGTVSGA
Sequence of Glyceraldehyde-3-phosphate dehydrogenase (Homo sapiens) (P04406 whole entry, looked up): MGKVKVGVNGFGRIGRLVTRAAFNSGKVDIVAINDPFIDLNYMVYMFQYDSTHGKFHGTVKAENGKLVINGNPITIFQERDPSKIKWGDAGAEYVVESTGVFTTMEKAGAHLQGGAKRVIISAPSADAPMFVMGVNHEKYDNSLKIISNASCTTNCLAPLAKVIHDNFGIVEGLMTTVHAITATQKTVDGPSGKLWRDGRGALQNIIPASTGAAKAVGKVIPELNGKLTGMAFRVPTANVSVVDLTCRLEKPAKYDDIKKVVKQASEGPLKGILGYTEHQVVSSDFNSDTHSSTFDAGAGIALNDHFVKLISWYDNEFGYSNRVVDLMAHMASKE
Sequence of Cytochrome P450 2C19 (Homo sapiens) (P33261 whole entry, looked up): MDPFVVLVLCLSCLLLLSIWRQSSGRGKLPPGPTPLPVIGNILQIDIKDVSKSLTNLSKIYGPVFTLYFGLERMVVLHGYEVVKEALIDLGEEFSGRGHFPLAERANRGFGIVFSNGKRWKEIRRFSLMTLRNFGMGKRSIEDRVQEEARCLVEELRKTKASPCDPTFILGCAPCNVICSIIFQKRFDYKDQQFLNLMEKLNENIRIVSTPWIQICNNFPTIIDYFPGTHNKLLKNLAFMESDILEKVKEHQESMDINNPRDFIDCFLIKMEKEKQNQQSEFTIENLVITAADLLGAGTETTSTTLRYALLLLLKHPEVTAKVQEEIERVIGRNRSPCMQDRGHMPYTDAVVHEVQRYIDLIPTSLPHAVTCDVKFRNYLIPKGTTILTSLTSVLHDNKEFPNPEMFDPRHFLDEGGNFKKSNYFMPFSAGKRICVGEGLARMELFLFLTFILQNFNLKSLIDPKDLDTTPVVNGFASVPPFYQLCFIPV
Sequence of Broad substrate specificity ATP-binding cassette transporter ABCG2 (Homo sapiens) (Q9UNQ0 whole entry, looked up): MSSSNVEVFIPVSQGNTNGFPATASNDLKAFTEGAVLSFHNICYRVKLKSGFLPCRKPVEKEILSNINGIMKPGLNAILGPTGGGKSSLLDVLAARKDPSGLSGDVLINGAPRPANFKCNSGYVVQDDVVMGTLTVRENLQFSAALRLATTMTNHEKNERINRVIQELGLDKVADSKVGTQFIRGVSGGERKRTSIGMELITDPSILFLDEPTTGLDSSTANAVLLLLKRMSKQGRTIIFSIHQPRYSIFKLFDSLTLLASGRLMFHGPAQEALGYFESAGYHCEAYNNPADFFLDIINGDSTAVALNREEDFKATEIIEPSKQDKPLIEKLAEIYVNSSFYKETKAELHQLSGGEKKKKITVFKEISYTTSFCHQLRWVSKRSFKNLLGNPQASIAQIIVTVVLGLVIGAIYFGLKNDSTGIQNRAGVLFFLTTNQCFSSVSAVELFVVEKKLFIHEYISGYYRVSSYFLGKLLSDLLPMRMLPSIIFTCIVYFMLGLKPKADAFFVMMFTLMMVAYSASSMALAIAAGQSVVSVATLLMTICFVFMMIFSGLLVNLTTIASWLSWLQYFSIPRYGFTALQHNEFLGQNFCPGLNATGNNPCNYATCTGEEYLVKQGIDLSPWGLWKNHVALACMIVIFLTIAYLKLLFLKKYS

Cc1ccccc1CO[C@@H]1C[C@@]2(C(C)C)CC[C@]1(C)O2
inactive: [2] | [3] | [5] | [6]
active: [1] 3.91 µM | [4] 20 µM

CCSC(=O)N(CC)C1CCCCC1
active: [1] 6.17 µM | [4] 0.000663 µM
not listed: [3] | [6]
inactive: all other assays above

CN(C)c1nc(=O)n(C2CCCCC2)c(=O)n1C
inactive: [1] | [2] | [5] | [9] | [6]
active: [4] 3.97 µM

CCC(C)(CC)c1cc(NC(=O)c2c(OC)cccc2OC)on1
inactive: [3] | [5] | [6]
active: [1] 0.259 µM | [4] 0.0271 µM

CCNc1nc(NC(C)C)nc(SC)n1
active: [1] 0.92 µM | [4] 4.22 µM
inactive: [3] | [9] | [10] | [6]
